Test results as given in PubChem BioAssay (NCI).
The panel holds about 79,000 compounds, 15% with a hit somewhere; the sample as a whole holds those more often. Rule as the data show it: active = growth inhibition above about 70%; inactive = the rest.

What was measured:
[1] = NCI Yeast Anticancer Drug Screen. Data for the rad50 strain (AID 155);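 also: 0% = growth of vehicle-only cultures of the same strain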; settings: S. cerevisiae rad50 strain growth inhibition; at 50.0 µM; stronger effect = higher value
In short: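 Readout: growth inhibition relative to vehicle-treated cultures. Compound exposure was carried out in a genetically defined yeast strain deficient in DNA damage repair.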

[2] = NCI Yeast Anticancer Drug Screen. Data for the mec2-1 strain (AID 157); settings: S. cerevisiae mec2-1 strain, at 50.0 µM, stronger effect = higher value
In short: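 Mutant yeast (mec2-1) grown with compound; growth inhibition relative to vehicle control reported.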

[3] = NCI Yeast Anticancer Drug Screen. Data for the sgs1 mgt1 strain (AID 161);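 also: 0% = growth of cultures given vehicle only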; settings: S. cerevisiae sgs1 mgt1 strain, at 50.0 µM, stronger effect = higher value
In short: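 Percent growth inhibition was derived by comparing compound-exposed mutant yeast with vehicle-exposed cultures. The strain carries alterations in DNA damage repair.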

[4] = NCI Yeast Anticancer Drug Screen. Data for the cln2 rad14 strain (AID 165);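 also: 0% = growth equal to vehicle treated cultures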; settings: S. cerevisiae cln2 rad14 strain, at 50.0 µM, stronger effect = higher value
In short: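 Readout is yeast growth inhibition versus vehicle-treated controls, using a strain with cln2 and rad14 alterations exposed to compound.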

[5] = NCI Yeast Anticancer Drug Screen. Data for the bub3 strain (AID 167); settings: S. cerevisiae bub3 mutant strain, at 50.0 µM, stronger effect = higher value
In short: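 Readout: yeast growth inhibition, expressed relative to vehicle-only wells. The test organism is a mutant strain from a panel with lesions in DNA repair or checkpoint genes.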

[6] = NCI Yeast Anticancer Drug Screen. Data for the mlh1 rad18 strain (AID 175); settings: S. cerevisiae mlh1 rad18 strain growth inhibition; at 50.0 µM; stronger effect = higher value
In short: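 Genetically defined yeast (DNA repair-deficient) exposed to compounds; growth inhibition determined relative to vehicle.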

Measured: growth inhibition

Nc1ccc(NC(=S)Nc2ccccc2)cc1
inactive: [1] -2.35% | [2] -18.3% | [3] -3.15% | [4] 2.2% | [5] -7.05% | [6] -12.7%

CN1c2ccccc2C2CC(CC#N)CC(=O)C21 (stereo unspecified)
inactive: [1] 18.9% | [2] 13.7% | [3] -8.1% | [4] -12.2% | [5] -20.2% | [6] 20.2%

COc1cc2c(cc1OC)C1CCN3CCCC3N1CC2 (stereo unspecified)
inactive: [1] -7.8% | [2] 7.6% | [3] 0.1% | [4] -14.9% | [5] 2.2% | [6] 3.3%

COc1cc(Nc2nc3ccccc3nc2-c2cccs2)cc(OC)c1OC
inactive: [1] 4.8% | [2] 14% | [3] 29.6% | [4] 29.8% | [5] 26.1% | [6] 6%

CN1CCN(CCSC(=O)C(O)(c2ccccc2)C2CCCC2)CC1 (stereo unspecified)
inactive: [1] 17.1% | [2] 16.6% | [3] 7.35% | [4] -17.2% | [5] 4.6% | [6] 24.8%

Nc1ccccc1OCOCOc1ccccc1N
inactive: [1] -11.7% | [2] -17.8% | [3] -7% | [4] -11.4% | [5] -6.3% | [6] -10.3%

CC(=O)Nc1cnc2c(nc3cc(C)ccn32)c1C
inactive: [1] -5% | [2] -9.1% | [3] -19.9% | [4] -9.55% | [5] -0.7% | [6] -10.2%

CC(C)c1ccc(/C=C2/CCCCC2=O)cc1
inactive: [1] -2.55% | [2] -15% | [3] -10.5% | [4] -68.8% | [5] -16.4% | [6] -24.9%

C=CCNC(=O)CCCCCCC/C=C\CCCCCCCC
inactive: [1] 16.6% | [2] -8.5% | [3] -1.45% | [4] -27.6% | [5] -2.85% | [6] 9.4%

CN1CC=C(C#CC(C)(C)O)CC1
inactive: [1] -13% | [2] -17.4% | [3] -0.65% | [4] 4.7% | [5] -5.9% | [6] -25.3%

CC(C)CCCC(C)C1CCC2C3CCC4CC(=O)CCCC4(C)C3CCC12C (stereo unspecified)
inactive: [1] 19.8% | [2] 3.35% | [3] 20.7% | [4] 12.2% | [5] 2.1% | [6] 32.5%

COC(=O)c1ccccc1C(=O)O
inactive: [1] 17.1% | [2] 4.05% | [3] 11.6% | [4] -10.1% | [5] 3.4% | [6] 23.2%

Cc1ccc(CNC(=O)Nc2c(C)cccc2C)cc1C
inactive: [1] 8.8% | [2] 2.55% | [3] 9.75% | [4] -6.3% | [5] 14.4% | [6] 3.45%

O=[N+]([O-])c1ccc2c3c(ccc([N+](=O)[O-])c13)CC2
inactive: [1] -9.35% | [2] -13.3% | [3] -6.75% | [4] -29.2% | [5] -18.4% | [6] -18.3%

COC1OCC(NC(C)=O)C(OC(C)=O)C1OC(C)=O (stereo unspecified)
inactive: [1] 12.4% | [2] -13.1% | [3] -4.1% | [4] 2.35% | [5] -1.3% | [6] -8%

O=c1cc(CSc2ncnc3nc[nH]c23)occ1O
inactive: [1] -11.3% | [2] -4.4% | [3] -2.1% | [4] 2.55% | [5] 11.8% | [6] 4.2%

NCCCCCCN1CCN(c2cccc(Cl)c2)CC1
inactive: [1] 14.2% | [2] 21.9% | [3] 14.8% | [4] 7.55% | [5] 13.8% | [6] -13.4%

CCc1cccc(C(C)C)c1NC(=O)C(=O)C(CC(=O)Nc1ccc(Cl)c(Cl)c1)C(=O)OC (stereo unspecified)
inactive: [1] -1.85% | [2] 3.6% | [3] -2.65% | [4] 15.8% | [5] 14.8% | [6] 7.7%

COc1nc(NC2OC(CO)C(O)C(O)C2O)c(Br)c(=O)n1C (stereo unspecified)
inactive: [1] 4.4% | [2] -1.15% | [3] -3.6% | [4] -4.1% | [5] 0.75% | [6] 23%

Oc1ccccc1C1N=NC2=C(CCCC2)N1O (stereo unspecified)
inactive: [1] -12.9% | [2] -26.4% | [3] -2.5% | [4] -12.1% | [5] 21.9% | [6] -7.15%

CC1=NN(c2cccc([N+](=O)[O-])c2)C(=O)C1
inactive: [1] 13.9% | [2] -25% | [3] 10.7% | [4] -5.7% | [5] 16.8% | [6] 32.6%
